Laboratory results: PubChem BioAssay (NCI)
About 83,000 compounds went through this panel and 20% of them were active in at least one assay; those are over-represented in the sample as a whole.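 The endpoint reported here, percent growth, reads 100 for growth as untreated, 0 for no net growth and -100 for all cells dead.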 Values without a mark were called inactive. The source made the active and inactive calls. Rule for the calls: active = growth percent below 10; inactive = the rest.

Tested on: SF-295 CNS
Assay: NCI-60 one-dose screen, 48 h (100 = growth as untreated, 0 = no growth, -100 = all killed)
Details: 10 µM unless noted

Row | SMILES | growth
1 | COc1cc(-c2nc(SCCC(C)C)nc(Nc3ccccc3)c2C#N)cc(OC)c1OC | 100%
2 | O=C(N/N=C\c1cc(Cl)ccc1O)N/N=C/c1cc(Cl)ccc1O | 25.5%
3 | Cc1ccc(S(=O)(=O)Oc2ccc([N+](=O)[O-])cc2[N+](=O)[O-])cc1 | 108%
4 | COCCCNc1nc(NC(=O)c2cc(OC)cc(OC)c2)cc(-c2cccnc2)n1 | 100%
5 | CC1(C)CC[C@]2(C(=O)O)CC[C@]3(C)C(=CC[C@@H]4[C@@]5(C)C/C(=C/c6ccco6)C(=O)C(C)(C)[C@@H]5CC[C@]43C)[C@@H]2C1 | -56.2% [100 µM] (active)
6 | O=C(N=c1n(-c2ccccc2)nc2n1CCN2C1=NCCN1)c1ccc(Cl)cc1 | 97.1%

Tested on: SF-539 CNS
Assay: as above
Details: 10 µM unless noted

Row | SMILES | growth
7 | CC1=CCc2ccccc21 | 112%
8 | O=C1Nc2ccccc2/C1=C/C(=O)c1ccc(N2CCCCC2)cc1 | 79.3%
9 | COc1ccc2nc3c(cc2c1)C(=O)CC(c1ccccc1)C3 (stereo not drawn) | 7.92% (active)
10 | Oc1ccc(N=Nc2nccs2)c(O)c1 | 86.1%
11 | Cc1cc(-c2ccc(N=Nc3c(S(=O)(=O)O)cc4cc(S(=O)(=O)O)cc(N)c4c3O)c(C)c2)ccc1N=Nc1cc(S(=O)(=O)O)c2ccccc2c1O | 88.4%
12 | C#CCNC(=O)CC[C@]1(C)[C@H]2CC[C@@H]3[C@@H]([C@@](C)(O)CCC=C(C)C)CC[C@@]3(C)[C@]2(C)CC[C@H]1C(=C)C | -81% [100 µM] (active)
13 | CC(=O)Nc1ccc2nc3ccc(NC(C)=O)cc3[n+](-c3ccccc3)c2c1 | 89.3%
14 | CCN(CC)CCCCCCNc1cccc2cc(Br)cnc12 | 94.4%
15 | COc1ccc(NC(=S)NNc2ccc(-c3ccc(OC)c(OC)c3)nn2)cc1 | 97.6%
16 | O=[N+]([O-])c1cc([N+](=O)[O-])c(NN=C(c2ccc(O)cc2)c2ccc(O)cc2)cc1Cl | -51.9% (active)
17 | CC(C)C1=NOC(=O)C1=Cc1cn(-c2ccccc2)nc1-c1cccc([N+](=O)[O-])c1 | 98.1%
18 | C=C(C)[C@@H]1CC[C@]2(C(=O)NCCNCCNCCN)CC[C@]3(C)[C@H](CC[C@@H]4[C@@]5(C)CC[C@H](O)C(C)(C)[C@@H]5CC[C@]43C)[C@@H]12 | -100% [100 µM] (active)
19 | O=C1COCCN1c1ccc(Nc2nc(Cl)nc(N3CCOCC3)n2)cc1 | 96.5%
20 | Cn1cc(-c2noc(-c3cn(C)c4ncc(F)cc34)n2)c2cc(Br)ccc21 | 71.3%
21 | CC1(C)NCCC[C@]2(C)[C@H]3C=CC4=C5C[C@](C)(CO)CC[C@]5(C)CC[C@@]4(C)[C@]3(C)CC[C@@H]12 | -93.3% [100 µM] (active)
22 | CCCC(NC(=O)OCc1ccccc1)C(=O)O (stereo not drawn) | 95.9%
23 | CC(C)C1=NOC(=O)C1=Cc1cn(-c2ccccc2)nc1-c1ccc(Cl)cc1 | 75.9%
24 | COc1cc(OC)cc(C(=O)Nc2cc(-c3cccnc3)nc(NCCCN3CCOCC3)n2)c1 | 91.1%
25 | Brc1ccc2c(c1)CN(C1CCCCC1)CO2 | 98.2%
26 | CC/C=C(\C)C(CCC)(CN=O)C(=O)OCC (stereo not drawn) | 98.9%
27 | O=C(Nc1ccc(F)cc1)c1ccccc1 | 99.3%
28 | O=C(O)c1cccc(CN2CCN(c3cc4c(cc3F)c(=O)c(C(=O)O)cn4C3CC3)CC2)c1O | 101%
29 | COC(=O)c1c(C)[nH]c(/C=C2\N=C(c3ccc[nH]3)C=C2OC)c1C | -59.7% (active)
30 | C=CCCC1(C)NC(=O)NC1=O (stereo not drawn) | 104%
31 | O=[N+]([O-])c1cccc(N=NNc2cccc([N+](=O)[O-])c2)c1 | 97.6%
32 | Cc1ccc(N)c(O)c1 | 99.1%
33 | CCN(CC)c1ccc2cc(NC(=O)OCCNC(=O)CCNC(=O)[C@H](CC(C)C)NC(=O)C(C)(C)NC(=O)C(C)(C)NC(=O)[C@H](CC(C)C)NC(=O)CCNC(=O)C(C)(C)NC(=O)[C@H](CC(C)C)NC(=O)CCNC(=O)[C@@](C)(CC)NC(=O)[C@H](C)NC(=O)CCNC(=O)C(C)(C)NC(=O)[C@H](C)NC(=O)[C@@H]3CCCN3C(=O)[C@@](C)(CC)NC(=O)[C@H](Cc3ccccc3)NC(=O)C3CCCN3C(=O)C(C)(C)NC(=O)C3CCCN3C(=O)C(C)(C)NC(C)=O)c(=O)oc2c1 (stereo partly drawn) | -84.7% (active)
